# Screening data as filed in PubChem BioAssay.
# Rows were chosen to be rich in hits. Some 1.3% of all compounds tested hit in one or more screens of this group.
# Bfl-1 A1 inh – inhibitors of the anti-apoptotic protein A1, read as caspase activation | MEF A1-2A-BIM cells, Caspase-Glo 3/7 luminescence, 3 h; percent of clofoctol response, vehicle zero | caspase activation, % (concentration not given with the values) | actives 0.066% (n = 330,000) | AID 2462;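 active = over half of replicate activation scores above 10%, or exactly half above 10 with the replicate mean above 10; inconclusive = replicate mean below 10 yet half the replicates above 10; inactive = over half of replicates below 10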
# GRK2 inh – human GRK2 inhibition via aptamer displacement | inhibition of aptamer binding, % at 10 µM | actives 0.59% (n = 330,000) | bead flow cytometry, FAM-aptamer displacement from GRK2 | P25098;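 active = inhibition of aptamer binding above 40%, roughly 3 SD of noise, on plates passing a quality check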;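 note: median bead fluorescence of bound FAM aptamer so fluorescent compounds give negative values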
# VLA-4 inh – inhibition in a human VLA-4 binding assay; AID 2557; inhibition, % (about 7 µM as worked out from the volumes in the protocol); VLA-4 expressing cells, ligand binding flow cytometry; actives 0.2% (n = 330,000); in the data active = inhibition above about 50%
# B2AR ag – activates human beta-2 adrenergic receptor causing internalization | P07550 | Am2.2-beta2AR cells, FAP receptor internalization, flow cytometry | response, % (no concentration beside the values) | actives 0.43% (n = 340,000);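 active = response above a set limit, near 3 SD of response in nonfluorescent compounds, cut at about 42% in these data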
# NTR1 ag – agonists of human neurotensin receptor NTR1; P30989; NTR1-U2OS beta-arrestin-GFP spot imaging, agonist mode; actives 0.17% (n = 330,000); activation, % at 20 µM;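 active = activation at or above 40% of the spot to cytoplasm intensity ratio, with at least 20 cells analyzed; inconclusive = wells under 20 cells, flagged as cytotoxic or low count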;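 note: 0% = DMSO without peptide and 100% = 100 nM NTR1 peptide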
# GRK2 CP1 – human GRK2 inhibition confirmation, cherry pick 1 | shares compounds with GRK2 inh | bead-bound GRK2, FAM-aptamer displacement, flow cytometry | aptamer displacement, % at 10 µM | actives 4% (n = 2,000) | AID 504451;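 active = aptamer displacement above 40%, near three times the noise of non-fluorescent compounds, on plates passing quality checks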;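 note: negative values mostly reflect intrinsic compound fluorescence rather than true enhancement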
# FAM quench CP1 – aptamer fluorescence quenching in GRK2 counter-screen | shares compounds with GRK2 inh | Carboxyfluorescein RNA aptamer on beads, flow cytometry quenching; hits give low values | fluorescence response (% of DMSO), % at 10 µM | 2,000 tested, under 10 active;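 active = compounds that quench the bead-bound fluorescent RNA probe, cutting fluorescence to under half of the solvent control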;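 note: counterscreen run without GRK2 so only probe quenching by compound is measured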
# GRK2 confirm 2 – human GRK2 inhibition confirmation, cherry pick 2 | shares compounds with GRK2 inh | bead-bound GRK2, FAM-aptamer displacement, flow cytometry | inhibition of aptamer binding, % at 10 µM | 360 tested, under 10 active | AID 504782;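 active = inhibition of aptamer binding above 40%, about triple the noise seen with nonglowing compounds, on plates passing quality control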;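 note: negative values mostly come from compounds that fluoresce themselves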
# FAM quench SP – quenches fluorescent RNA aptamer, GRK2 hit artifact | shares compounds with GRK2 inh | carboxyfluorescein RNA aptamer beads, flow cytometry quenching; hits give low values | fluorescence response vs DMSO, % at 10 µM | 360 tested, under 10 active | AID 588494;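 active = response vs DMSO under 50%, meaning signal dropped by over half, treated as fluorescence quencher; inconclusive = no clear call, values can overlap the other calls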;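 note: labelled aptamer on streptavidin beads without GRK2 as a quench counter-screen; 100% = bead fluorescence of DMSO wells and lower means quenching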
# * = called active by the depositor; ? = inconclusive; . = not tested or not shown.
SMILES,Bfl-1 A1 inh,GRK2 inh,VLA-4 inh,B2AR ag,NTR1 ag,GRK2 CP1,FAM quench CP1,others
CC(=O)CSc1nc2cc3c(cc2cc1C#N)OCCO3,-1.2,60.0*,-4.4,19.5,8.5,.,.,GRK2 confirm 2=3.9;FAM quench SP=100.0
C[C@]12c3[nH]c4ccccc4c3CCN1C(=O)C(CC(=O)NCCc1ccccn1)C[C@@H]2C(=O)N1CCCCC1 (stereo partly specified),1.6,4.0,-17.5,-6.2,0.1,.,.,
Cc1nn(C)c(C(=O)N2CCc3ccccc32)c1Br,-0.5,41.0*,-12.0,0.6,-0.4,.,.,GRK2 confirm 2=-3.5;FAM quench SP=99.0
Cc1cccn2c(=O)c3cc(C(=O)NCCN4CCOCC4)c(=N)n(CCN4CCOCC4)c3nc12,0.4,41.0*,-0.7,-10.0,2.0,-1.3,97.0,
CCOc1ccccc1NC(=O)CCS(=O)(=O)c1ccc(OC)cc1,0.7,0.0,-8.4,-6.3,-1.9,.,.,GRK2 confirm 2=-32.9;FAM quench SP=103.0
COc1cc(C(C)=O)ccc1COc1ccc(C(=O)O)cc1OC,0.7,5.0,-9.8,6.0,-1.5,.,.,
COC(=O)C1=C(C)NC(C)=C(C(=O)OC)C1C(=O)OCC(=O)Nc1ccc(C(C)=O)cc1,-0.1,75.0*,8.7,-4.6,-1.0,24.9,93.4,
O=C(CSc1oc(-c2cccs2)nc1S(=O)(=O)c1ccc(F)cc1)NCC1CCCO1 (stereo unspecified),0.1,42.0*,-31.9,-8.6,-1.0,2.4,102.1,
CCOC(=O)C1=CN(Cc2ccco2)S(=O)(=O)NC1CC (stereo unspecified),.,8.0,.,-1.2,-1.3,.,.,
COc1ccc2oc(C(=O)N(Cc3ccco3)Cc3cccs3)c(C)c2c1,-0.8,80.0*,2.1,5.8,4.0,0.5,97.4,
CCC(=O)c1ccc(OCC(O)CN2CCc3ccccc3C2)cc1 (stereo unspecified),-0.6,54.0*,-0.9,-5.6,1.3,-0.6,103.3,
Cc1cc2cc(CNC(=O)Nc3cccc(Cl)c3)ccc2n1C,0.6,44.0*,0.9,3.2,0.0,-10.9,99.2,
CC(C)c1nnc(NC(=O)CS(=O)(=O)c2ccccc2)s1,-0.1,6.0,13.9,-4.5,0.2,.,.,
O=C(NCCC(=O)N1CCCC(C(F)(F)F)C1)c1ccccc1Cl (stereo unspecified),0.0,0.0,7.9,-5.6,-0.9,.,.,
O=C(COC(=O)c1cc(=O)[nH]c2ccccc12)NC(=O)c1ccccc1,0.1,68.0*,-1.2,-1.7,0.0,-2.9,109.6,
Cc1ccc(NC(=O)CCS(=O)(=O)c2ccc(Br)cc2)nc1,0.8,0.0,13.3,-7.2,-0.9,0.6,95.7,
C/C(Cc1ccccc1)=N\NC(=O)CNC(=O)c1ccc(Br)cc1,0.1,78.0*,2.5,12.9,0.4,-12.5,88.7,
CNC(=O)c1c(NC(=O)CCS(=O)(=O)c2ccccc2)sc2c1CCN(C(=O)OC)C2,-0.7,30.0,-21.6,-7.5,-1.5,.,.,GRK2 confirm 2=12.7;FAM quench SP=104.0
O=C(NCCc1c[nH]c2ccccc12)c1ccc([N+](=O)[O-])cc1,?,41.0*,26.0,-11.3,0.3,.,.,GRK2 confirm 2=19.1;FAM quench SP=100.0
CCCc1nnc(NC(=O)CCS(=O)(=O)c2ccccc2)s1,-0.5,13.0,8.0,-1.0,0.4,18.5,99.0,
Cc1ccc(S(=O)(=O)N(C)C)cc1NC(=O)c1cncc(Br)c1,0.2,2.0,26.2,-0.5,6.5,.,.,
O=C(N/N=C/c1cccc(OC(=O)c2ccc3c(c2)OCO3)c1)c1cncc(Br)c1,-4.1,1.0,-2.9,0.1,13.6,.,.,
NS(=O)(=O)c1ccc(CCNC(=O)c2ccccc2-c2ccccc2)cc1,1.1,82.0*,-5.3,-3.9,-0.5,-4.6,99.6,
